# Assay results reported in the supplement of paper PMC10849652.
# The full data set covers some 7,900 targets. This sample favours those with a hit. About 0.6% of all pairs of compound and target were hits. Unmarked numbers belong to inactive results.
# Legend:
# Experiment in all cases: log2 fold change, soluble protein after heating vs DMSO (PISA); higher = thermal stabilisation; K562 cells, 10 uM, 30 min; active = over 0.2 and 3.5 SD of the protein, either way, in both replicates (recomputed)
# [1] = compound: C1=CC=C(C=C1)[C@H](COC2=CC3=C(C=C2)NC(=O)N3)NC(=O)C4=CC=CN(C4=O)CC5=CC(=C(C=C5)F)F
# How it was run: (§1)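 K562 cells at 2×10^6 cells/mL were treated for 30 min with 10 μM compound, and aliquots were heated for 3 min over 48°C-58°C before pooling. Extraction used PBS with 0.5% NP-40 at 4°C, and soluble protein was the supernatant after 21,000xg for 90 min, measured by TMTpro 16plex LC-MS/MS with channel sums equalised. Thermal stability values, relative to control samples and from duplicates, are log2 fold changes.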
# [2] = compound: CC1=C(SC2=C1C(=N[C@H](C3=NN=C(N32)C)CC(=O)N)C4=CC=C(C=C4)Cl)C
# How it was run: as §1
# [3] = compound: CC1=C2C(=CC=C1)N=C(N(C2=O)C3=CC=CC=C3C)CN4C=NC5=C(N=CN=C54)N
# How it was run: as §1
# [4] = compound: Cc1sc2c(c1C)C(c1ccc(Cl)cc1)=N[C@@H](CC(=O)OC(C)(C)C)c1nnc(C)n1-2
# How it was run: as §1
# [5] = compound: c1ccc([C@@H]2C[C@H]2NC2CCNCC2)cc1
# How it was run: as §1
# UniProt Q8IUR7, sequence (Q8IUR7 whole entry, looked up): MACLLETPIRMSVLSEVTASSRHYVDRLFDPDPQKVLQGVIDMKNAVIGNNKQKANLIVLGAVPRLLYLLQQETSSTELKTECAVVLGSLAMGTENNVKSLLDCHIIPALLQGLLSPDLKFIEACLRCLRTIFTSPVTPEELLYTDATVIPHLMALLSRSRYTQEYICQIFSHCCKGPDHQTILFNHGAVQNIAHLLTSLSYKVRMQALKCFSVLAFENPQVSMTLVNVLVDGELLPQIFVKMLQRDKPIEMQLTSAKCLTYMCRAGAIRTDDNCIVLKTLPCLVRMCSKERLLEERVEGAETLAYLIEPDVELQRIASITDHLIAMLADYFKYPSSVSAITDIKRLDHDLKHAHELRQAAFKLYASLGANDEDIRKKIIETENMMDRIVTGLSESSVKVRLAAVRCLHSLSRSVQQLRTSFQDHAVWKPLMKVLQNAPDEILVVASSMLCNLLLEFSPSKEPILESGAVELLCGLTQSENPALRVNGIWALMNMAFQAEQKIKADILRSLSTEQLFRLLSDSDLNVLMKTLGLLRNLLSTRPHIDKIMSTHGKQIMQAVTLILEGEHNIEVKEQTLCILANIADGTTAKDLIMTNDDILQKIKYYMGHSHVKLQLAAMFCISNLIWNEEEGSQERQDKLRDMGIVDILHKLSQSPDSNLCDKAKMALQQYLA
# UniProt O60566, sequence (O60566 whole entry, looked up): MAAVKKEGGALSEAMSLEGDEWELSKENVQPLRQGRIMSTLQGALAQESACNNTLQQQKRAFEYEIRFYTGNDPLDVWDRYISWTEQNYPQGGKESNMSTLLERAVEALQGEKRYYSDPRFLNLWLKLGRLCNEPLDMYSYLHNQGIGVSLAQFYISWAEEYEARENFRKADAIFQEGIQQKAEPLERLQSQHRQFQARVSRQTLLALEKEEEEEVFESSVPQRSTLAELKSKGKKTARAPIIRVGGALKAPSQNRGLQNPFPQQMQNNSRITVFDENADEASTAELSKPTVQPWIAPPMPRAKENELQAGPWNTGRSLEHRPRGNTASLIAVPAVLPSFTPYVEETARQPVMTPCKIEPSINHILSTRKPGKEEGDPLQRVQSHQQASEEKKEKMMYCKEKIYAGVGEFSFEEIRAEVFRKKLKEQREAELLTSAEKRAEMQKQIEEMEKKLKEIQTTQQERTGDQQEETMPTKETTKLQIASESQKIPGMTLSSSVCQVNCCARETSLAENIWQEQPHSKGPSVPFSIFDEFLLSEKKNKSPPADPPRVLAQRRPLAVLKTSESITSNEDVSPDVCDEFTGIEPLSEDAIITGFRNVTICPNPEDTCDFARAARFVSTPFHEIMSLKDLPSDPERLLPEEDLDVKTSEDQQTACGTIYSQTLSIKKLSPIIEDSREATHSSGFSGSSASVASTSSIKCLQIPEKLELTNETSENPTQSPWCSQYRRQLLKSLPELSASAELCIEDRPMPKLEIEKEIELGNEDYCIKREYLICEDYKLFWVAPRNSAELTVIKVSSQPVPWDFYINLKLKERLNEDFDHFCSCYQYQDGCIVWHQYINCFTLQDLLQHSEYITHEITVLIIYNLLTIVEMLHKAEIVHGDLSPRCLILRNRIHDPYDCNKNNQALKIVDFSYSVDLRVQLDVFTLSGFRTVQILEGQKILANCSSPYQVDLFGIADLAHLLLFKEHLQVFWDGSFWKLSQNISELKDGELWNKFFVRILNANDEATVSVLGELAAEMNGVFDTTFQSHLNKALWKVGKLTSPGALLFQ
# UniProt P18085, sequence (P18085 whole entry, looked up): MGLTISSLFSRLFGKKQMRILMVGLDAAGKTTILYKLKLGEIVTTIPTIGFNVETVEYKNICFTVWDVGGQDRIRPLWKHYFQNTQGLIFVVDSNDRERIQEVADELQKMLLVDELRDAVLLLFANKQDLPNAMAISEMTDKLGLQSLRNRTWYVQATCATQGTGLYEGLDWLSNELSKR
# UniProt P54252, sequence (P54252 whole entry, looked up): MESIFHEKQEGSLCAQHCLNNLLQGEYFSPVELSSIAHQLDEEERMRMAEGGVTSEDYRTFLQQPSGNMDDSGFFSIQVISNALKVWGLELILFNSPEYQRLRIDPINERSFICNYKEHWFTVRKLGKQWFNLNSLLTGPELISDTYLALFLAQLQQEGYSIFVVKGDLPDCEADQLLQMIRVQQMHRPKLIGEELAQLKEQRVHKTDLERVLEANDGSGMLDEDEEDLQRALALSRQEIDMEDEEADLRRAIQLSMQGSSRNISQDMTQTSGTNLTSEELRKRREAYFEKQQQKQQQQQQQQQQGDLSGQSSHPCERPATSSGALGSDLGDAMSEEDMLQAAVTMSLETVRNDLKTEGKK
# UniProt Q13733, sequence (Q13733 whole entry, looked up): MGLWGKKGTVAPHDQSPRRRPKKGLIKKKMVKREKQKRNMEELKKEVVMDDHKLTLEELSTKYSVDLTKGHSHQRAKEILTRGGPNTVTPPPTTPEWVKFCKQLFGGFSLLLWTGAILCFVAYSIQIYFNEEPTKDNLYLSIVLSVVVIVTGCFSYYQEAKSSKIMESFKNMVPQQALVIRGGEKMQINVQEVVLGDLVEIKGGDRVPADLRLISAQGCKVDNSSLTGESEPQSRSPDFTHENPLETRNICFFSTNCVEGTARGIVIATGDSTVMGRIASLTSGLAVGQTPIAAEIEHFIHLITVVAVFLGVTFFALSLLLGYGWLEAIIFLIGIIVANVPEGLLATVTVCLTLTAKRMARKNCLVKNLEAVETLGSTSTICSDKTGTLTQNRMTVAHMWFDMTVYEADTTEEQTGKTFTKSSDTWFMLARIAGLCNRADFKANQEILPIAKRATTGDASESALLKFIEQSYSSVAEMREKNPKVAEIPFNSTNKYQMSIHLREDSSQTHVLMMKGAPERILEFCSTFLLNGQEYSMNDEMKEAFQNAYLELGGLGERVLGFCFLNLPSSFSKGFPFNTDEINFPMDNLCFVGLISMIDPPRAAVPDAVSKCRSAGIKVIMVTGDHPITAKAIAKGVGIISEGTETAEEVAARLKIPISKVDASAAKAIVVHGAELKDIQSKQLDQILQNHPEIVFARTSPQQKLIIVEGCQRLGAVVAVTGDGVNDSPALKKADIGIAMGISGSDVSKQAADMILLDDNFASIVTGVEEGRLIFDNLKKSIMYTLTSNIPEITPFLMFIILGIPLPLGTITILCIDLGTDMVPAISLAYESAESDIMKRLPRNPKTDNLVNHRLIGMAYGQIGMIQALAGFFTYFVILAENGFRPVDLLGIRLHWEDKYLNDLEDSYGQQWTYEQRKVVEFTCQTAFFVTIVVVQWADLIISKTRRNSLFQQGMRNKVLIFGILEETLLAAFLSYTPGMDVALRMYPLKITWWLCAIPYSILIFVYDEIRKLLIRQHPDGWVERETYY
# UniProt Q14137, sequence (Q14137 whole entry, looked up): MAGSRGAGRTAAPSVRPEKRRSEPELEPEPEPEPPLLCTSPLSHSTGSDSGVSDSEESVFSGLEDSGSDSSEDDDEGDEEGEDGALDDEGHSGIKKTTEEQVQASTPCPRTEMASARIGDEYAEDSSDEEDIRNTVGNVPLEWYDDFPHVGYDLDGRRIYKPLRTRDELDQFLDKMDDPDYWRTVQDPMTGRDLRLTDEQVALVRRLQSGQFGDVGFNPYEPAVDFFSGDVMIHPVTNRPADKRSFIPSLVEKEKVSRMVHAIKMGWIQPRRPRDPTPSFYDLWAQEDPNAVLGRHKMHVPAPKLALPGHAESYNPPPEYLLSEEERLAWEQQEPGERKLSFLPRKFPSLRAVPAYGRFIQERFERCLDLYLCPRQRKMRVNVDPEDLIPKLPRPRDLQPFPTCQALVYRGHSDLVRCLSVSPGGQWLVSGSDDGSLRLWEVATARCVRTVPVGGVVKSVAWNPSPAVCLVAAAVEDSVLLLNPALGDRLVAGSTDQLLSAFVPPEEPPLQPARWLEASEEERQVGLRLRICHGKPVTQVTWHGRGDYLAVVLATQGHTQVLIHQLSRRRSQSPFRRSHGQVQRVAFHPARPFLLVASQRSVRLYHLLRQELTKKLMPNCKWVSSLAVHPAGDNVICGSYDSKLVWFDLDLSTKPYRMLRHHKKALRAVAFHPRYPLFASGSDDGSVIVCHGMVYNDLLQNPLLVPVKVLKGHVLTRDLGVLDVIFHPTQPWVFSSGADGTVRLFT
# UniProt Q99943, sequence (Q99943 whole entry, looked up): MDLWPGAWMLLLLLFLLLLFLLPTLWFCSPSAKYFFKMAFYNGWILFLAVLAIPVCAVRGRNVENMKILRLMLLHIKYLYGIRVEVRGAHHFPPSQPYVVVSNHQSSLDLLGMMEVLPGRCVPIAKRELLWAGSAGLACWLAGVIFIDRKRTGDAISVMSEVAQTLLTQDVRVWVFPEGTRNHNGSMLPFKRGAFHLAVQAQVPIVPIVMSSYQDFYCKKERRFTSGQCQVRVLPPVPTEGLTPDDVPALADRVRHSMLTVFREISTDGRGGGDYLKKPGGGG
# UniProt P11766, sequence (P11766 whole entry, looked up): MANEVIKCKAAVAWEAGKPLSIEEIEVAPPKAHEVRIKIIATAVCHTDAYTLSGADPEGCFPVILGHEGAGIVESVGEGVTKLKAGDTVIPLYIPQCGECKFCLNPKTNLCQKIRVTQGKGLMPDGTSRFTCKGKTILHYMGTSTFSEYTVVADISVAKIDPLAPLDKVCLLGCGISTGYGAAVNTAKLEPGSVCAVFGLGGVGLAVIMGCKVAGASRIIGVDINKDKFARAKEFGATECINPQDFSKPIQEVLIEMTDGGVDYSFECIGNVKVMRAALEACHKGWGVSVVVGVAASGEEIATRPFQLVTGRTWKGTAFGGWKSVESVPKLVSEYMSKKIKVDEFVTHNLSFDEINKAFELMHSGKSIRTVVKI
# UniProt O00170, sequence (O00170 whole entry, looked up): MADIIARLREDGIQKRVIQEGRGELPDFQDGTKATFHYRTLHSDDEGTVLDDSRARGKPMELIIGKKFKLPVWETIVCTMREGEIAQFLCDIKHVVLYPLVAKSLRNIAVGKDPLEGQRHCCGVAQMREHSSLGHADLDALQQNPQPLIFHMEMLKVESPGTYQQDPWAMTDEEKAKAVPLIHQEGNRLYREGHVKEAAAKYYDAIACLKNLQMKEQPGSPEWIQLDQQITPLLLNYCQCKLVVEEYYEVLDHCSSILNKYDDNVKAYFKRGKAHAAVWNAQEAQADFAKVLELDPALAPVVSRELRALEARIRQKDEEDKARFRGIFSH
Target,log2 fold change [1],log2 fold change [2],log2 fold change [3],log2 fold change [4],log2 fold change [5]
BRD4 (UniProt O60885),-0.116,2.22 (active),0.141,1.99 (active),0.029
AUP1 (UniProt Q9Y679),-0.044,0.053,0.028,-0.074,-0.051
AKT2 (UniProt P31751),-0.124,0.055,0.061,0.009,-0.028
ALDH9A1 (UniProt P49189),0.059,-0.193,0.03,0.098,0.156
ATF7 isoform 6 (UniProt P17544),-0.097,0,-0.187,0.184,-0.034
ANKZF1 (UniProt Q9H8Y5),-0.113,-0.037,-0.01,0.15,-0.008
AASDH (UniProt Q4L235),0.047,0.054,-0.25,-0.05,0.037
ASH2L (UniProt Q9UBL3),0.016,-0.013,0.081,-0.031,0.005
ATG4B isoform 2 (UniProt Q9Y4P1),-0.079,0.056,0.166,0.188,0.07
AHSA1 (UniProt O95433),-0.035,0.063,0.015,-0.024,-0.003
BCCIP isoform 2 (UniProt Q9P287),-0.031,0.002,-0.001,-0.035,0.014
BCCIP (UniProt Q9P287),-0.044,-0.018,0,-0.037,-0.062
ALKBH5 (UniProt Q6P6C2),0.065,-0.002,0.085,-0.024,0.028
ACP2 (UniProt P11117),0.027,-0.023,0.008,-0.023,0.024
AGPAT3 isoform 3 (UniProt Q9NRZ7),-0.012,0.064,0.021,-0.048,-0.024
ARF4 (UniProt P18085),0,0.045,0.053,-0.082,-0.015
BUB1B isoform 3 (UniProt O60566),-0.077,-0.004,0.1,0.01,-0.002
BID isoform 2 (UniProt P55957),-0.036,0.059,0.081,-0.076,-0.053
BOP1 (UniProt Q14137),0.096,-0.099,0.01,-0.036,-0.01
ATP9B (UniProt O43861),-0.092,-0.001,0.055,-0.048,0.071
ATP1A4 (UniProt Q13733),-0.084,-0.142,0.035,0.036,0.056
AGPAT1 (UniProt Q99943),-0.006,0.075,0.103,-0.032,0.023
ARAF (UniProt P10398),-0.05,-0.003,0.178,0.022,0.027
AP2S1 (UniProt P53680),-0.013,-0.007,-0.036,0.037,0.043
ACSM3 (UniProt Q53FZ2),-0.046,-0.051,0.091,-0.03,-0.029
ARHGAP4 isoform 2 (UniProt P98171),0.211,-0.101,-0.069,-0.122,0.008
AGPS (UniProt O00116),-0.046,0.081,0.079,-0.031,-0.051

Target,log2 fold change [1],log2 fold change [2],log2 fold change [3],log2 fold change [4],log2 fold change [5]
ATIC (UniProt P31939),-0.023,0.039,0.073,-0.041,-0.012
BRD8 (UniProt Q9H0E9),0.027,-0.009,0.023,0.009,0.021
APOB (UniProt P04114),0.041,0.028,0.055,0.034,-0.013
ATP5IF1 (UniProt Q9UII2),0.016,-0.087,-0.031,-0.013,-0.079
ANP32E (UniProt Q9BTT0),-0.092,-0.037,0.14,-0.012,0.075
ALG3 (UniProt Q92685),-0.061,0.019,0.072,0.054,-0.026
ATP6V1C1 (UniProt P21283),-0.011,0.004,0.05,-0.002,-0.039
ARMC8 (UniProt Q8IUR7),0.05,-0.005,0,0.021,0.011
ARL6IP6 (UniProt Q8N6S5),-0.003,0.113,0.08,0.164,0.118
AP2B1 isoform 2 (UniProt P63010),0.023,-0.017,-0.016,0.03,-0.002
AKAP8 (UniProt O43823),0.012,-0.03,0.105,-0.018,0.347 (active)
ACACB (UniProt O00763),-0.044,-0.053,0.025,0.084,0.007
AKR1C3 (UniProt P42330),0.155,0.049,0.132,-0.038,-0.156
BCLAF1 (UniProt Q9NYF8),0.031,0.027,-0.118,-0.013,0.047
ATR (UniProt Q13535),-0.045,0.025,0.107,-0.022,-0.079
ASNS (UniProt P08243),0.025,0.044,0.027,-0.008,-0.019
ADPRHL2 (UniProt Q9NX46),-0.09,0.08,0.034,-0.057,-0.087
AARSD1 isoform 3 (UniProt Q9BTE6),-0.053,-0.068,0.039,0.047,0.023
BECN1 (UniProt Q14457),-0.071,0.061,-0.017,0.021,0.05
ABITRAM (UniProt Q9NX38),-0.037,0.145,0.032,-0.044,-0.016
ATXN3 isoform 1 (UniProt P54252),-0.012,0.001,0.118,-0.068,0
AIP (UniProt O00170),-0.031,0.078,0.042,-0.004,-0.018
ATAD1 (UniProt Q8NBU5),0.016,0.055,0.063,-0.027,-0.02
ARHGAP1 (UniProt Q07960),-0.02,0.023,0.047,-0.005,0.002
ALDH9A1 isoform 3 (UniProt P49189),-0.007,0.029,0.019,-0.019,0.028
ADH5 (UniProt P11766),0.026,0.024,0.025,-0.023,0.017
